Laboratory results from PubChem BioAssay.
A number with no mark means an inactive call. Active and inactive are the calls of the source. How the calls were made is not given here.

Target: L-lactate dehydrogenase (Plasmodium falciparum (isolate CDC / Honduras)) (UniProt Q27743)
Test: PfLDH activity inhibition – cell lysate, 3D7 strain, counter-screen for P. falciparum growth inhibition project (AID 2304);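 further: 0% = vehicle and 100% = reference inhibitor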
Conditions: P. falciparum 3D7 crude extract, LDH APAD/NBT absorbance; at 2 µM; stronger effect = higher value

L-lactate dehydrogenase (Plasmodium falciparum (isolate CDC / Honduras)), sequence (Q27743 whole entry, looked up): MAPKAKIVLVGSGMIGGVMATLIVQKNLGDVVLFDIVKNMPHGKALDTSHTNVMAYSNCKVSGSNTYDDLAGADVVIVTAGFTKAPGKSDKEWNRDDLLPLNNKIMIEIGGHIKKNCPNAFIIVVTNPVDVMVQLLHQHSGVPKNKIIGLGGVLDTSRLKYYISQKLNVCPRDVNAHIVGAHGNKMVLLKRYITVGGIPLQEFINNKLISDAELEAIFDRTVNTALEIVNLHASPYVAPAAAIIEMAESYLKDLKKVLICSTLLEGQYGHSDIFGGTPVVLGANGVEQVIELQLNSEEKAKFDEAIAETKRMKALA

| SMILES | inhibition [%] |
| --- | --- |
| CN(c1ccc2c(c1)nc(Nc1ccc(Cl)cc1)n2C)c1ccnc(Nc2ccc(CS(C)(=O)=O)cc2)n1 | -7 |
| COc1ccc(Nc2nc(C)cc(NCc3ccc(-c4c(C)noc4C)cc3)n2)cc1 | -5 |
| CCCCCCN1CCCN(Cc2ccc(C(=O)Nc3ccc(CCC)cc3)cc2)CC1 | -3 |
| COc1cc2nc(Nc3ccc(Oc4ccccc4)cc3)nc(Nc3ccc(Oc4ccccc4)cc3)c2cc1OC | 6 |
| CN1CCCC(CN2CCN(Cc3cccc(-c4ccc(-c5nc6ccccc6[nH]5)cc4)c3)CC2)C1 (stereo not given) | -2 |
| COc1ccc2ncc(F)c(CCN3C[C@H](CNCc4ccc5c(c4)OCCO5)[C@H](O)C3)c2n1 | 7 |
| COc1ccc(CNC(=O)c2cnc3cc(-c4c(C)noc4C)ccc3c2Nc2ccccc2C(C)(C)C)cc1 | 0 |
| CC(O)C1CCCCN1C(=O)c1cccc(-c2ccc(-c3nc4ccccc4[nH]3)s2)c1 (stereo not given) | -1 |
| CC(C)(CN1CCCC1)CN(Cc1ccc(-c2ccc(C(F)(F)F)cc2)cc1)C(=O)Cn1c(CCc2cccc(F)c2F)nc(=O)c2ccccc21 | -3 |
| CC(CN(C)C)C(=O)Nc1ccc(-c2cccc(-c3nc4ccc(C(F)(F)F)cc4[nH]3)c2)cc1 (stereo not given) | -1 |
| Cc1[nH]c(C)c(-c2ccc(Oc3ccc(O)cc3)cc2)c(=O)c1Cl | -3 |
| Cc1cccc2[nH]c(-c3ccc(-c4cccc(CNCc5cccc(N)c5)c4)cc3)nc12 | -4 |
| COc1ccc2nccc(NCC3(O)CCC(NCc4ccc5c(n4)NC(=O)CS5)CC3)c2n1 (stereo not given) | 3 |
| Cc1cc2cc(-c3ccc(CN)cc3)ccc2nc1N | 4 |
| N#Cc1cccc(CN2CCCN(c3ccc(NC(=O)c4cccs4)cc3)CC2)c1 | -2 |
| Cc1[nH]nc2cc(F)c(-c3cc(OC[C@@H](N)Cc4ccccc4)cnc3-c3ccoc3)cc12 | 6 |
| CC(Oc1c(C2CCN(CCCCNC(=O)c3ccc(-c4ccc(C#N)cc4)cc3)CC2)ccc2c1CCCC2)C(N)=O (stereo not given) | -3 |
| CCCCOc1ccc(CNCCCCCCNCc2ccc(OCCCC)c3ccccc23)c2ccccc12 | 2 |
| O=C(NC1CCN(Cc2ccccc2)CC1)c1ccc(-c2nc3cc4ccccc4cc3[nH]2)s1 | -1 |
| CC1(C)N=C(N)NC(NOCC=Cc2ccccc2)=N1 | -2 |

| SMILES | inhibition [%] |
| --- | --- |
| CC(NCC(O)Cn1c2ccccc2c2ccccc21)c1ccccc1 (stereo not given) | 9 |
| O=C(Nc1ccc2oc(-c3ccc(Br)cc3)nc2c1)c1ccc([N+](=O)[O-])o1 | 2 |
| CCCCCCN(CCCCCC)CC(O)c1c(OC)ccc2ccccc12 (stereo not given) | -1 |
| COc1ccc(C2CC(=O)C3=C(C2)NC(C)=C(C(=O)OC(C)C)C3c2c(F)cccc2Cl)cc1OC (stereo not given) | -1 |
| Nc1nc(N)c2cc3ccc(OCc4ccccc4)cc3nc2n1 | 0 |
| CN(CCc1ccccn1)c1cccc2c1nc(-c1cccnc1)n2CCNCc1ccccc1 | 2 |
| O=C(NCC1CN(Cc2ccc(N3CCCC3)o2)CCCO1)c1ccc2c(c1)OCO2 (stereo not given) | -1 |
| COc1cc2ncnc(Nc3ccc4nc(Cc5ccccc5)[nH]c4c3)c2cc1OC | 0 |
| O=C(Nc1ccc(S(=O)(=O)N2CCCCCC2)cc1)c1cc(-c2ccccc2O)n[nH]1 | 6 |
| Cc1cccc2[nH]c(-c3ccc(-c4ccc(NC(=O)Nc5ccc(Cl)c(Cl)c5)cc4)cc3)nc12 | 0 |
| O=C(C=Cc1ccc(-c2nc3ccccc3[nH]2)cc1)NC1CCN(Cc2ccccc2)CC1 | 3 |
| O=C(NCC1CCN(Cc2cccc(C(F)(F)F)c2)C1)c1cc(-c2cccc(C(F)(F)F)c2)cs1 (stereo not given) | -2 |
| O=C(CN1CCCCC1)Nc1ccc(Nc2nccc(NCC(O)c3ccccc3)n2)cc1 (stereo not given) | 3 |
| NC(=O)c1cnc2cc(-c3ccoc3)ccc2c1Nc1ccc(NC(=O)Nc2ccccc2Cl)cc1 | -5 |
| Cc1ccc(-n2nc3ccc(NC(=O)c4ccc([N+](=O)[O-])o4)cc3n2)cc1C | -3 |
| CCCCc1ccc(-c2c(N)nc(N)nc2CC)cc1 | -1 |
| CCCCOc1ccc(/C=C/c2ccc(-c3c(C)[nH]c(C)c(Cl)c3=O)s2)cc1 | -2 |
| COc1ccc(C(C(=O)NC2CCN(C[C@H](O)c3ccnc4ccc(OC)cc34)CC2)N2CCN(c3ccc(Cl)c(Cl)c3)CC2)cc1 (stereo not given in full) | 2 |
| Nc1nccc2ccc(-c3ccsc3)cc12 | 4 |
| Cc1cccc2[nH]c(-c3cccc(-c4cccc(NC(=O)c5cncn5C)c4)c3)nc12 | 0 |

Test system: not listed separately
Test: inhibition of 3D7 malaria parasite growth – strain 3D7 (AID 2306);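 further: 0% = DMSO wells and 100% = chloroquine plus artemisinin control wells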
Conditions: P. falciparum 3D7 erythrocytic growth, LDH absorbance, 72 h; at 2 µM; stronger effect = higher value

| SMILES | growth inhibition |
| --- | --- |
| CN(c1ccc2c(c1)nc(Nc1ccc(Cl)cc1)n2C)c1ccnc(Nc2ccc(CS(C)(=O)=O)cc2)n1 | 97% (active) |
| COc1ccc(Nc2nc(C)cc(NCc3ccc(-c4c(C)noc4C)cc3)n2)cc1 | 99% (active) |
| CCCCCCN1CCCN(Cc2ccc(C(=O)Nc3ccc(CCC)cc3)cc2)CC1 | 92% (active) |
| COc1cc2nc(Nc3ccc(Oc4ccccc4)cc3)nc(Nc3ccc(Oc4ccccc4)cc3)c2cc1OC | 95% (active) |
| CN1CCCC(CN2CCN(Cc3cccc(-c4ccc(-c5nc6ccccc6[nH]5)cc4)c3)CC2)C1 (stereo not given) | 100% (active) |
| COc1ccc2ncc(F)c(CCN3C[C@H](CNCc4ccc5c(c4)OCCO5)[C@H](O)C3)c2n1 | 94% (active) |
| COc1ccc(CNC(=O)c2cnc3cc(-c4c(C)noc4C)ccc3c2Nc2ccccc2C(C)(C)C)cc1 | 99% (active) |
| CC(O)C1CCCCN1C(=O)c1cccc(-c2ccc(-c3nc4ccccc4[nH]3)s2)c1 (stereo not given) | 100% (active) |
| CC(C)(CN1CCCC1)CN(Cc1ccc(-c2ccc(C(F)(F)F)cc2)cc1)C(=O)Cn1c(CCc2cccc(F)c2F)nc(=O)c2ccccc21 | 97% (active) |
| CC(CN(C)C)C(=O)Nc1ccc(-c2cccc(-c3nc4ccc(C(F)(F)F)cc4[nH]3)c2)cc1 (stereo not given) | 101% (active) |
| Cc1[nH]c(C)c(-c2ccc(Oc3ccc(O)cc3)cc2)c(=O)c1Cl | 91% (active) |
| Cc1cccc2[nH]c(-c3ccc(-c4cccc(CNCc5cccc(N)c5)c4)cc3)nc12 | 101% (active) |
| COc1ccc2nccc(NCC3(O)CCC(NCc4ccc5c(n4)NC(=O)CS5)CC3)c2n1 (stereo not given) | 100% (active) |
| Cc1cc2cc(-c3ccc(CN)cc3)ccc2nc1N | 92% (active) |
| N#Cc1cccc(CN2CCCN(c3ccc(NC(=O)c4cccs4)cc3)CC2)c1 | 96% (active) |
| Cc1[nH]nc2cc(F)c(-c3cc(OC[C@@H](N)Cc4ccccc4)cnc3-c3ccoc3)cc12 | 95% (active) |
| CC(Oc1c(C2CCN(CCCCNC(=O)c3ccc(-c4ccc(C#N)cc4)cc3)CC2)ccc2c1CCCC2)C(N)=O (stereo not given) | 100% (active) |
| CCCCOc1ccc(CNCCCCCCNCc2ccc(OCCCC)c3ccccc23)c2ccccc12 | 81% (active) |
| O=C(NC1CCN(Cc2ccccc2)CC1)c1ccc(-c2nc3cc4ccccc4cc3[nH]2)s1 | 99% (active) |
| CC1(C)N=C(N)NC(NOCC=Cc2ccccc2)=N1 | 98% (active) |

| SMILES | growth inhibition |
| --- | --- |
| CC(NCC(O)Cn1c2ccccc2c2ccccc21)c1ccccc1 (stereo not given) | 96% (active) |
| O=C(Nc1ccc2oc(-c3ccc(Br)cc3)nc2c1)c1ccc([N+](=O)[O-])o1 | 92% (active) |
| CCCCCCN(CCCCCC)CC(O)c1c(OC)ccc2ccccc12 (stereo not given) | 101% (active) |
| COc1ccc(C2CC(=O)C3=C(C2)NC(C)=C(C(=O)OC(C)C)C3c2c(F)cccc2Cl)cc1OC (stereo not given) | 93% (active) |
| Nc1nc(N)c2cc3ccc(OCc4ccccc4)cc3nc2n1 | 100% (active) |
| CN(CCc1ccccn1)c1cccc2c1nc(-c1cccnc1)n2CCNCc1ccccc1 | 90% (active) |
| O=C(NCC1CN(Cc2ccc(N3CCCC3)o2)CCCO1)c1ccc2c(c1)OCO2 (stereo not given) | 83% (active) |
| COc1cc2ncnc(Nc3ccc4nc(Cc5ccccc5)[nH]c4c3)c2cc1OC | 87% (active) |
| O=C(Nc1ccc(S(=O)(=O)N2CCCCCC2)cc1)c1cc(-c2ccccc2O)n[nH]1 | 100% (active) |
| Cc1cccc2[nH]c(-c3ccc(-c4ccc(NC(=O)Nc5ccc(Cl)c(Cl)c5)cc4)cc3)nc12 | 101% (active) |
| O=C(C=Cc1ccc(-c2nc3ccccc3[nH]2)cc1)NC1CCN(Cc2ccccc2)CC1 | 99% (active) |
| O=C(NCC1CCN(Cc2cccc(C(F)(F)F)c2)C1)c1cc(-c2cccc(C(F)(F)F)c2)cs1 (stereo not given) | 100% (active) |
| O=C(CN1CCCCC1)Nc1ccc(Nc2nccc(NCC(O)c3ccccc3)n2)cc1 (stereo not given) | 101% (active) |
| NC(=O)c1cnc2cc(-c3ccoc3)ccc2c1Nc1ccc(NC(=O)Nc2ccccc2Cl)cc1 | 100% (active) |
| Cc1ccc(-n2nc3ccc(NC(=O)c4ccc([N+](=O)[O-])o4)cc3n2)cc1C | 94% (active) |
| CCCCc1ccc(-c2c(N)nc(N)nc2CC)cc1 | 95% (active) |
| CCCCOc1ccc(/C=C/c2ccc(-c3c(C)[nH]c(C)c(Cl)c3=O)s2)cc1 | 97% (active) |
| COc1ccc(C(C(=O)NC2CCN(C[C@H](O)c3ccnc4ccc(OC)cc34)CC2)N2CCN(c3ccc(Cl)c(Cl)c3)CC2)cc1 (stereo not given in full) | 101% (active) |
| Nc1nccc2ccc(-c3ccsc3)cc12 | 100% (active) |
| Cc1cccc2[nH]c(-c3cccc(-c4cccc(NC(=O)c5cncn5C)c4)c3)nc12 | 103% (active) |
